The panel holds about 83,000 compounds, 20% with a hit somewhere; the sample as a whole holds those more often.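 For each line, cells grew in 96-well plates with the test compound present at a single concentration for 48 hours.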 Values without a mark were called inactive. Active and inactive are the calls of the source. How the source made its calls: active means growth percent below 10; inactive means the rest.

Some test systems named below: DU-145 prostate; K-562 leukemia; MALME-3M melanoma; MDA-MB-231 breast; RXF 393 renal; SF-268 CNS; SF-295 CNS; SF-539 CNS; UACC-257 melanoma; M14 melanoma; HCT-15 colon; HT29 colon; SNB-75 CNS; SNB-19 CNS; U251 CNS; PC-3 prostate; SK-MEL-5 melanoma; UACC-62 melanoma; SK-MEL-28 melanoma; LOX IMVI melanoma.
Holding throughout (experiment): NCI-60 one-dose screen, 48 h (100 = growth as untreated, 0 = no growth, -100 = all killed)
What all share (details): 10 µM unless noted

Consider `O=C1C=CC(=O)N1CCCCCCCCCCN1C(=O)C=CC1=O`, for which the growth in the assay on DU-145 prostate is 80.1%; in the assay on K-562 leukemia, 5.56% (active); with MALME-3M melanoma it was 70%; with MDA-MB-231 breast, 104%; in the assay on RXF 393 renal it was 76.6%; in the assay on SF-268 CNS, 103%. The growth is 73.7% with SF-295 CNS; 91.1% with SF-539 CNS; 76.1% in the assay with UACC-257 melanoma; 77.8% in the assay with M14 melanoma; 92.4% in the assay with HCT-15 colon; 63.2% in the assay on HT29 colon. Further, the growth with SNB-75 CNS is 95.7%; in the assay on SNB-19 CNS, 108%; with U251 CNS it was 76.9%; in the assay on PC-3 prostate it was 82.2%; in the assay with SK-MEL-5 melanoma, 95.8%; in the assay with UACC-62 melanoma, 102%. For the same molecule, the growth in the assay with SK-MEL-28 melanoma was 97%.
On to `Cc1ccc(C)c2c1sc1nc3nc4sc5ccccc5n4c(=N)c3c(=O)n12`, for which the growth in the assay with DU-145 prostate is 108%; in the assay on K-562 leukemia it was 132%; in the assay with MALME-3M melanoma it was 143%; in the assay on MDA-MB-231 breast, 93.5%; in the assay with RXF 393 renal it was 122%; in the assay on SF-268 CNS, 95.6%. Further, the growth in the assay on SF-295 CNS was 104%; in the assay with SF-539 CNS it was 101%; in the assay with UACC-257 melanoma it was 129%; with M14 melanoma it was 94.8%; in the assay with HCT-15 colon it was 102%; in the assay with HT29 colon, 104%. The growth in the assay on SNB-75 CNS is 73.7%; with SNB-19 CNS, 89.4%; in the assay with U251 CNS, 107%; with PC-3 prostate, 71.5%; in the assay with SK-MEL-5 melanoma, 94.6%; in the assay on UACC-62 melanoma, 120%. For the same molecule, the results for the growth in the assay with LOX IMVI melanoma and in the assay with SK-MEL-28 melanoma were 92.6% and 110%, respectively.
For `O=C1/C(=C/c2ccc([N+](=O)[O-])cc2)Oc2ccc(O)cc21`, the growth was 103% with DU-145 prostate; 41.7% with K-562 leukemia; 91.8% in the assay with MALME-3M melanoma; 89% with MDA-MB-231 breast; 92.6% in the assay with RXF 393 renal; 89.9% with SF-268 CNS. Besides, the growth with SF-295 CNS was 68.2%; with SF-539 CNS it was 86.4%; with UACC-257 melanoma, 67.3%; in the assay on M14 melanoma it was 97.8%; in the assay with HCT-15 colon, 84.3%; in the assay on HT29 colon, 46.8%. The growth in the assay on SNB-75 CNS was 95.7%; in the assay on SNB-19 CNS, 90.7%; with U251 CNS, 63.6%; in the assay on PC-3 prostate, 87.9%; with SK-MEL-5 melanoma, 86.8%; in the assay on UACC-62 melanoma, 41.4%. Also, the growth was 60% in the assay on LOX IMVI melanoma and 107% in the assay with SK-MEL-28 melanoma.
In the case of `O=C(CCc1nnc2sc(/C=C\c3ccccc3)nn12)c1nc2ccccc2[nH]1`, the growth was 98% in the assay with DU-145 prostate; 2.17% (active) with K-562 leukemia; 93.8% in the assay on MALME-3M melanoma; 83% with MDA-MB-231 breast; 108% with RXF 393 renal; 107% in the assay on SF-268 CNS. Further, the growth in the assay on SF-295 CNS is 83.8%; in the assay with SF-539 CNS, 65.9%; with UACC-257 melanoma it was 94.9%; in the assay with M14 melanoma it was 90.7%; in the assay with HCT-15 colon, 99.6%; in the assay with HT29 colon it was 36.8%. The growth in the assay on SNB-75 CNS was 87.9%; with SNB-19 CNS it was 110%; in the assay on U251 CNS, 89.1%; in the assay on PC-3 prostate it was 77.1%; in the assay with SK-MEL-5 melanoma, 75.9%; with UACC-62 melanoma, 103%. The figures for the growth in the assay with LOX IMVI melanoma and with SK-MEL-28 melanoma were 75.3% and 93.3%, respectively.
As to `CCCCOC(=O)C1OC(Oc2ccc3c(C)cc(=O)oc3c2)[C@@H](OC(C)=O)C(OC(C)=O)C1OC(C)=O` (stereo partly drawn), the growth is 104% in the assay with DU-145 prostate; 106% with K-562 leukemia; 89.1% with MALME-3M melanoma; 104% in the assay on MDA-MB-231 breast; 106% in the assay on RXF 393 renal; 97.4% in the assay on SF-268 CNS. The growth was 96.1% in the assay on SF-295 CNS; 96% in the assay with SF-539 CNS; 93.9% with UACC-257 melanoma; 93.9% in the assay with M14 melanoma; 99.2% in the assay on HCT-15 colon; 104% in the assay with HT29 colon. Besides, the growth in the assay with SNB-75 CNS is 86.3%; in the assay on SNB-19 CNS, 99.1%; in the assay on U251 CNS, 100%; in the assay with PC-3 prostate it was 104%; with SK-MEL-5 melanoma, 101%; in the assay on UACC-62 melanoma, 97%. Moreover, the growth in the assay on SK-MEL-28 melanoma is 108%.
As to `CCC(C)[C@H]1O[C@]2(CC[C@@H]1C)C[C@@H]1C[C@@H](C/C=C(\C)[C@@H](OC3C[C@H](OC)C(O[C@H]4C[C@H](OC)[C@@H](O)[C@H](C)O4)[C@H](C)O3)[C@@H](C)/C=C/C=C3\CO[C@@H]4[C@H](O)C(C)=C[C@@H](C(=O)O1)[C@]34O)O2` (stereo partly drawn), the growth with DU-145 prostate was 22.1%; in the assay on K-562 leukemia, 14.1%; with MALME-3M melanoma, 0.803% (active); with MDA-MB-231 breast, -15.6% (active); with RXF 393 renal, -23.1% (active); in the assay on SF-268 CNS, 25.1%. Further, the growth in the assay with SF-295 CNS was -36.7% (active); with SF-539 CNS, -15.4% (active); in the assay with UACC-257 melanoma, 47.3%; in the assay on M14 melanoma, -73.1% (active); in the assay with HCT-15 colon, 8.26% (active); in the assay with HT29 colon, 4.41% (active). Moreover, the growth was -0.276% (active) with SNB-75 CNS; 33.1% in the assay with SNB-19 CNS; 31.5% with U251 CNS; 1.52% (active) in the assay on PC-3 prostate; -85.4% (active) in the assay with SK-MEL-5 melanoma; 18.4% in the assay on UACC-62 melanoma. Moreover, the growth in the assay on LOX IMVI melanoma was -83.1% (active); with SK-MEL-28 melanoma, -16.6% (active).

For the origin of these results see PubChem BioAssay (NCI).
